This is an account of results in paper PMC5700166.

What all share (assay): protein-binding microarray (PBM); PBM: ~300 nM protein, 6 mM HEPES pH 7.8, 80 mM KCl, 0.5 mM EDTA, 0.5 mM EGTA, 6% glycerol, 35 ng/ul poly-dIdC, 1% milk, 1 h, room temperature; Ap Aiptasia and Nv Nematostella (sea anemones) / Co Capsaspora / Aq Amphimedon (sponge) / Dm Drosophila / Hu human; RHD is the Rel homology domain; high values mean tight binding
Holding throughout (conditions): dsDNA, one strand shown

The target in one test is T1, GST-Ap-NF-kB RHD (Exaiptasia pallida (Aiptasia), UniProt A0A913YAJ5 2-422).
T1 sequence: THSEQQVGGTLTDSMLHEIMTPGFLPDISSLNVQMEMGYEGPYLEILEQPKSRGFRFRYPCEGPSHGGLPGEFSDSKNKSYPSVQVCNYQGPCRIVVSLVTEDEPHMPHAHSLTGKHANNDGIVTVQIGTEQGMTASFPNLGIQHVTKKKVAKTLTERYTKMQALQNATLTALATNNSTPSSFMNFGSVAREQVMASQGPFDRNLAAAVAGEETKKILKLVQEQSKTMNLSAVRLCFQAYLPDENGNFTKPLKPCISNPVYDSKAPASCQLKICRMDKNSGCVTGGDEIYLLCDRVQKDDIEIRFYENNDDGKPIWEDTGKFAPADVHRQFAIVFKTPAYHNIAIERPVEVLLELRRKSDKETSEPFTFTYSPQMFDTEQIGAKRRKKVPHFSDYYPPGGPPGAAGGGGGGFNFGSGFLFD

Test [1] deals with T2, GST-Nv-NF-kB (Cys allele) (Nematostella vectensis, UniProt E5G601 2-411).
T2 sequence: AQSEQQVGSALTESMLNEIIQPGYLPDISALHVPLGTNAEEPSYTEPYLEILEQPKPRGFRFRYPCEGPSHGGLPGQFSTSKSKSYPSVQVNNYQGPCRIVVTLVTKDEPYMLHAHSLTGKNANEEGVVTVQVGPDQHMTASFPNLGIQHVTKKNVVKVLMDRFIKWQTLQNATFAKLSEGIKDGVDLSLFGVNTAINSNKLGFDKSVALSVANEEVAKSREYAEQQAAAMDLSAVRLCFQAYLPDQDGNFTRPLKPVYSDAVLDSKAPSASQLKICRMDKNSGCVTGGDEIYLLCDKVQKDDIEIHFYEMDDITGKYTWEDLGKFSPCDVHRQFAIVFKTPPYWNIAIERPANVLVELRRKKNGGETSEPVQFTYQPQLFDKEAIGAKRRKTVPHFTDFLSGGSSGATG

Test [2] addresses T3, GST-Nv-NF-kB (Ser allele) (Nematostella vectensis, UniProt A7UNT2 2-411).
T3 sequence: T2 sequence with Q21R, C66S, S207N, E215Q, V217A, E225K, A268E, D399E

For a further test, the target named is T4, GST-Co-NF-kB (Capsaspora owczarzaki, UniProt F1ARL5 200-546).
T4 sequence: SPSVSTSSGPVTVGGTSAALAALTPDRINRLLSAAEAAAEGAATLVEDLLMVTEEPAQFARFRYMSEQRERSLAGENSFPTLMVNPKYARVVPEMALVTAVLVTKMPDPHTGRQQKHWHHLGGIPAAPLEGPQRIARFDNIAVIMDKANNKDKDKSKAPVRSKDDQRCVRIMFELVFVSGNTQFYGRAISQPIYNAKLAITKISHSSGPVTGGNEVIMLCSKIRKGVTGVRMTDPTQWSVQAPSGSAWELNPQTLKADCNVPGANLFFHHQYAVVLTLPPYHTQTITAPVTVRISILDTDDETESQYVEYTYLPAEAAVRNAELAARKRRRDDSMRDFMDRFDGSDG

Another test deals with T5, GST-Aq-NF-kB (Amphimedon queenslandica, UniProt A9Y5G7 2-389).
T5 sequence: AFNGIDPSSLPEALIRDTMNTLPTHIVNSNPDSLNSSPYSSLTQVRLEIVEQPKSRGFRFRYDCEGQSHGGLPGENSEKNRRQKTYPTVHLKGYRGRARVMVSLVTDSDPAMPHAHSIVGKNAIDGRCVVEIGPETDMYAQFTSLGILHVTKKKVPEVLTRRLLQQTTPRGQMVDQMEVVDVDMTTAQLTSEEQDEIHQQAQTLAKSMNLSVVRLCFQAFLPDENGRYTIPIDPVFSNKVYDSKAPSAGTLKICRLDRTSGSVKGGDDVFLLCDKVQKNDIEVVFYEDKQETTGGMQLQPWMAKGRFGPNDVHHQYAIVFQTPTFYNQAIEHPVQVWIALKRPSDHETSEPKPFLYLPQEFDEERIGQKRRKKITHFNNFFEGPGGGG

The next test addresses GST-Hu-p50 (Homo sapiens, UniProt P19838 7-356).

Numbering of substitutions follows the chain as printed.

Sequence of GST-Hu-p50 (P19838 7-356): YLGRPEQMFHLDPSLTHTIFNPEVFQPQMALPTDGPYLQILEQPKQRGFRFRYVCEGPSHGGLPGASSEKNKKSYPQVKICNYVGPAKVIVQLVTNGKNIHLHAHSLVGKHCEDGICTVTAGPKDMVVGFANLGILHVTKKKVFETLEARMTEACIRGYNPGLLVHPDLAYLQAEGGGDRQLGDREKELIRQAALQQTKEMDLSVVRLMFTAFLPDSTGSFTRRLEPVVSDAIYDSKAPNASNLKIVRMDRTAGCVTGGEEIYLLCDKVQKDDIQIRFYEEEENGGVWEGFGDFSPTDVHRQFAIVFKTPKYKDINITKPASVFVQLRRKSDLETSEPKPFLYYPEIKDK

Consider “CCGATTAACATCATCCCGGGAAATGATGTTAATCGGGTCTTGATTCGCTTGACGCTGCTG”, for which the binding signal with GST-Ap-NF-kB RHD was found to be 1.98 z-score; in test [1] it was 2.94 z-score; in test [2], 2.26 z-score; with GST-Co-NF-kB, 3.63 z-score; in the test with GST-Aq-NF-kB it was 2.23 z-score; with GST-Hu-p50, 1.36 z-score.

For “CCGATTAACATCAGGAAGCTCCCTGATGTTAATCGGGTCTTGATTCGCTTGACGCTGCTG”, the binding signal in the test with GST-Ap-NF-kB RHD is 1.2 z-score; in test [1], 1.37 z-score; with GST-Aq-NF-kB, 3.72 z-score; with GST-Hu-p50 it was 1.33 z-score.

Take “CCGATTAACATCAAGGTGGGAATTGATGTTAATCGGGTCTTGATTCGCTTGACGCTGCTG”: the binding signal with GST-Ap-NF-kB RHD came out at 1.55 z-score; in test [1] it was 3.21 z-score; in test [2], 2.3 z-score; with GST-Co-NF-kB, 2.52 z-score; in the test with GST-Aq-NF-kB it was 1.99 z-score; with GST-Hu-p50, 1.71 z-score.

For the sequence “CCGATTAACATCAGGGGAGACAATGATGTTAATCGGGTCTTGATTCGCTTGACGCTGCTG”, the binding signal in the test with GST-Ap-NF-kB RHD is 3.1 z-score; in test [1], 3.18 z-score; in test [2] it was 4.37 z-score; with GST-Co-NF-kB, 4.18 z-score; in the test with GST-Aq-NF-kB, 2.2 z-score; in the test with GST-Hu-p50, 2.14 z-score.

Turning to “CCGATTAACATCAGAAATGCCCATGATGTTAATCGGGTCTTGATTCGCTTGACGCTGCTG”, the binding signal amounted to 1.69 z-score in the test with GST-Aq-NF-kB and 1.76 z-score in the test with GST-Hu-p50.

For “CCGATTAACATCAGCTATTTCCCTGATGTTAATCGGGTCTTGATTCGCTTGACGCTGCTG”, the binding signal with GST-Ap-NF-kB RHD was found to be 2.08 z-score; in test [1], 3.01 z-score; in test [2] it was 3.4 z-score; with GST-Co-NF-kB it was 2.17 z-score; with GST-Aq-NF-kB it was 3.31 z-score; with GST-Hu-p50, 1.83 z-score.

In the case of “CCGATTAACATCAGGCTATTCCCTGATGTTAATCGGGTCTTGATTCGCTTGACGCTGCTG”, the binding signal was found to be 1.73 z-score with GST-Ap-NF-kB RHD; 2.68 z-score in test [1]; 1.67 z-score in test [2]; 1.6 z-score with GST-Co-NF-kB; 3.74 z-score in the test with GST-Aq-NF-kB; 1.4 z-score with GST-Hu-p50.

For “CCGATTAACATCAAGGAAATTTCTGATGTTAATCGGGTCTTGATTCGCTTGACGCTGCTG”, the results for the binding signal with GST-Aq-NF-kB and with GST-Hu-p50 were 1.71 z-score and 1.21 z-score, respectively.

In the case of “CCGATTAACATCATGTACGGGAATGATGTTAATCGGGTCTTGATTCGCTTGACGCTGCTG”, the binding signal stood at 1.13 z-score with GST-Ap-NF-kB RHD; 2 z-score in test [1]; 1.46 z-score in test [2]; 2.7 z-score with GST-Co-NF-kB; 3.27 z-score in the test with GST-Aq-NF-kB; 1.26 z-score in the test with GST-Hu-p50.

The sequence “CCGATTAACATCAAGAATTTCCGTGATGTTAATCGGGTCTTGATTCGCTTGACGCTGCTG” had a binding signal with GST-Aq-NF-kB of 1.89 z-score.

For the sequence “CCGATTAACATCACGGCTTTTCCTGATGTTAATCGGGTCTTGATTCGCTTGACGCTGCTG”, in the test with GST-Aq-NF-kB, the binding signal came to 1.72 z-score.

Regarding “CCGATTAACATCAGGCAACTCCCTGATGTTAATCGGGTCTTGATTCGCTTGACGCTGCTG”, the binding signal with GST-Ap-NF-kB RHD was determined as 1.44 z-score; in test [1], 2.44 z-score; in test [2], 1.64 z-score; in the test with GST-Co-NF-kB it was 1.09 z-score; with GST-Aq-NF-kB, 4.28 z-score; with GST-Hu-p50, 2.67 z-score.

“CCGATTAACATCATCCTGGGAAATGATGTTAATCGGGTCTTGATTCGCTTGACGCTGCTG”: the binding signal in the test with GST-Ap-NF-kB RHD turned out to be 1.13 z-score; in test [1], 2.18 z-score; in test [2], 1.37 z-score; with GST-Co-NF-kB, 2.72 z-score; in the test with GST-Aq-NF-kB, 1.03 z-score; with GST-Hu-p50, 1.74 z-score.

As for “CCGATTAACATCACCATGGGAAATGATGTTAATCGGGTCTTGATTCGCTTGACGCTGCTG”, the binding signal in the test with GST-Ap-NF-kB RHD was 1.25 z-score; in test [1] it was 2.23 z-score; in test [2], 1.45 z-score; with GST-Co-NF-kB it was 2.04 z-score; in the test with GST-Aq-NF-kB, 1.76 z-score; with GST-Hu-p50, 1.98 z-score.

In the case of “CCGATTAACATCATGGGGAGGAATGATGTTAATCGGGTCTTGATTCGCTTGACGCTGCTG”, the binding signal with GST-Ap-NF-kB RHD is 3.58 z-score; in test [1] it was 3.68 z-score; in test [2], 4.26 z-score; with GST-Co-NF-kB, 6.46 z-score; with GST-Aq-NF-kB it was 2.28 z-score; in the test with GST-Hu-p50, 2.59 z-score.

As for “CCGATTAACATCATCAGTTTCCCTGATGTTAATCGGGTCTTGATTCGCTTGACGCTGCTG”, the binding signal with GST-Ap-NF-kB RHD came out at 2.11 z-score; in test [1], 3.16 z-score; in test [2] it was 4.41 z-score; in the test with GST-Co-NF-kB it was 2.69 z-score; with GST-Aq-NF-kB, 2.58 z-score; in the test with GST-Hu-p50, 1.61 z-score.
